# Reference: the supplement of paper PMC12494721
# Structures can show the parent of a compound that is named as a salt.
# How the values were obtained:
# Details in all cases: 20 µM; incubation time: 27 h, anaerobic, 37 °C;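 for the amine columns active = adjusted P below 0.05 in both replicates with a change the same way and a mean fold change under 0.8 or over 1.25; inactive = the rest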
# [1] = tested on: Clostridium sporogenes DSM 1664; test: growth (OD595) fold change vs plate DMSO controls (fold change (ratio)); higher = more growth
# In short: (§1)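 The measure reported is growth, taken as fold change against the median of DMSO controls on the same plate. Anaerobic mGAM cultures in 96-well plates (27 h, 37 °C) were read at 595 nm, blank-subtracted, corrected for compound background using 20 µM compound solutions in water, and multiplied by a calibration factor of 5 to give OD. Any fold change above 1.5 became NA, and 2 biological replicates were averaged.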
# Escherichia coli IAI1 [2] = test: as above
# In short: as §1
# [3] = tested on: Klebsiella aerogenes DSM 30053; test: as above
# In short: as §1
# [4] = tested on: Ruminococcus gnavus DSM 108212; test: as above
# In short: as §1
# [5] = tested on: Klebsiella aerogenes DSM 30053; test: fold change of Histamine concentration vs plate DMSO controls (fold change (ratio)); higher = more amine produced, active = hit call of the paper (significant change in both replicates, either direction)
# In short: (§2)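 Each value is the fold change relative to DMSO-only wells on the same plate. Four gut bacterial strains were grown anaerobically in mGAM at 37 °C for 27 h in 80 µL wells, starting at OD 0.1 before a 1:1 dilution, with compounds at 20 µM final (sweeteners 50 µM). Whole cultures were extracted with cold acetonitrile/methanol containing 0.1% formic acid, centrifuged, and amines were quantified by LC–triple-quadrupole MS (dynamic MRM) against external calibration curves with within-batch drift correction. Values are means of 2 biological replicates.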
# [6] = tested on: Clostridium sporogenes DSM 1664; test: fold change of Tryptamine concentration vs plate DMSO controls (fold change (ratio)); higher = more amine produced, active = hit call of the paper (significant change in both replicates, either direction)
# In short: as §2
# [7] = tested on: Ruminococcus gnavus DSM 108212; test: as above
# In short: as §2
# Escherichia coli IAI1 [8] = test: fold change of Putrescine concentration vs plate DMSO controls (fold change (ratio)); higher = more amine produced, active = hit call of the paper (significant change in both replicates, either direction)
# In short: as §2
# [9] = tested on: Klebsiella aerogenes DSM 30053; test: as above
# In short: as §2
# Escherichia coli IAI1 [10] = test: fold change of Cadaverine concentration vs plate DMSO controls (fold change (ratio)); higher = more amine produced, active = hit call of the paper (significant change in both replicates, either direction)
# In short: as §2
# [11] = tested on: Klebsiella aerogenes DSM 30053; test: as above
# In short: as §2
# [12] = tested on: Ruminococcus gnavus DSM 108212; test: fold change of 2-Phenylethylamine concentration vs plate DMSO controls (fold change (ratio)); higher = more amine produced, active = hit call of the paper (significant change in both replicates, either direction)
# In short: as §2
SMILES,growth [1],growth (Escherichia coli IAI1 [2]),growth [3],growth [4],fold change of Histamine concentration [5],fold change of Tryptamine concentration [6],fold change of Tryptamine concentration [7],fold change of Putrescine concentration (Escherichia coli IAI1 [8]),fold change of Putrescine concentration [9],fold change of Cadaverine concentration (Escherichia coli IAI1 [10]),fold change of Cadaverine concentration [11],fold change of 2-Phenylethylamine concentration [12]
CNC(=O)CSP(=S)(OC)OC,0.992,1.06,1,0.99,1.07 (inactive),1.01 (inactive),1.13 (inactive),0.998 (inactive),0.888 (inactive),1.01 (inactive),1.12 (inactive),1.43 (inactive)
CCCCCCCCCCCCN=C(N)N,1.1,0.995,1.02,1.19,1.03 (inactive),0.927 (inactive),0.896 (inactive),1.01 (inactive),1.06 (inactive),0.951 (inactive),1.03 (inactive),0.893 (inactive)
CNC(=O)/C=C(\C)OP(=O)(OC)OC,1.06,1.01,1.01,0.948,1.01 (inactive),1.05 (inactive),0.985 (inactive),0.968 (inactive),0.986 (inactive),1.05 (inactive),0.998 (inactive),1.06 (inactive)
CN1[C@@H]2C[C@@H](OC(=O)[C@H](CO)c3ccccc3)C[C@H]1[C@@H]1O[C@@H]12 [Scopolamine hydrochloride],1.07,1.01,1.03,1.08,0.953 (inactive),1.2 (inactive),1.08 (inactive),1.17 (inactive),0.965 (inactive),0.948 (inactive),1.02 (inactive),1.12 (inactive)
C=C1CC[C@@]2(O)[C@H]3Cc4ccc(O)c5c4[C@@]2(CCN3CC2CC2)[C@H]1O5 [Nalmefene hydrochloride],1.08,0.981,1.02,1.07,1.02 (inactive),0.942 (inactive),0.59 (inactive),0.99 (inactive),1.02 (inactive),1.03 (inactive),1.01 (inactive),0.578 (inactive)
CC[N+]1(C)CCCC(OC(=O)C(O)(c2ccccc2)c2ccccc2)C1 (stereo not drawn) [Pipenzolate bromide],0.938,0.997,0.994,1.05,0.982 (inactive),0.957 (inactive),0.956 (inactive),1.06 (inactive),1 (inactive),0.988 (inactive),1.01 (inactive),0.926 (inactive)
C[C@]12CC[C@@H]3c4ccc(OC(=O)N(CCCl)CCCl)cc4CC[C@H]3[C@@H]1CC[C@@H]2O [Estramustine],0.804,0.998,0.983,1.24,0.899 (inactive),0.616 (active),0.949 (inactive),1.01 (inactive),1.01 (inactive),1.05 (inactive),1.04 (inactive),0.928 (inactive)
ClC1C(Cl)C(Cl)C(Cl)C(Cl)C1Cl (stereo not drawn),1.06,1,1,1.14,0.984 (inactive),0.972 (inactive),0.98 (inactive),1 (inactive),1 (inactive),1.02 (inactive),0.994 (inactive),0.979 (inactive)
CC1(C)[C@H](C(=O)O[C@H](C#N)c2cccc(Oc3ccccc3)c2)[C@@H]1C=C(Br)Br,1.12,0.981,0.998,1.02,1.02 (inactive),0.958 (inactive),0.967 (inactive),0.983 (inactive),1.01 (inactive),0.989 (inactive),1 (inactive),0.915 (inactive)
CC(C)C[C@H](CN)CC(=O)O [Pregabalin],0.96,0.982,0.982,0.865,1.06 (inactive),1.04 (inactive),1.05 (inactive),1.03 (inactive),1 (inactive),1.02 (inactive),0.982 (inactive),1.06 (inactive)
COC(=O)N(OC)c1ccccc1COc1ccn(-c2ccc(Cl)cc2)n1,0.99,0.988,1.07,1.02,1.02 (inactive),1.02 (inactive),0.921 (inactive),1.04 (inactive),1.02 (inactive),1.01 (inactive),1 (inactive),0.888 (inactive)
CC[C@H](C)[C@H]1O[C@]2(C=C[C@@H]1C)C[C@@H]1C[C@@H](C/C=C(\C)[C@@H](O[C@H]3C[C@H](OC)[C@@H](O[C@H]4C[C@H](OC)[C@@H](O)[C@H](C)O4)[C@H](C)O3)[C@@H](C)/C=C/C=C3\CO[C@@H]4[C@H](O)C(C)=C[C@@H](C(=O)O1)[C@]34O)O2.CO[C@H]1C[C@H](O[C@H]2[C@H](C)O[C@@H](O[C@@H]3/C(C)=C/C[C@@H]4C[C@@H](C[C@]5(C=C[C@H](C)[C@@H](C(C)C)O5)O4)OC(=O)[C@@H]4C=C(C)[C@@H](O)[C@H]5OC/C(=C\C=C\[C@@H]3C)[C@]54O)C[C@@H]2OC)O[C@@H](C)[C@@H]1O,1.09,1.01,1.05,1.05,0.985 (inactive),0.855 (inactive),0.906 (inactive),0.989 (inactive),0.99 (inactive),0.968 (inactive),0.996 (inactive),0.885 (inactive)
CN1[C@@H]2CC[C@H]1C[C@@H](OC1c3ccccc3CCc3ccccc31)C2 [Deptropine citrate],0.826,1,0.992,0.954,1.06 (inactive),1.17 (inactive),0.877 (inactive),1.04 (inactive),1.02 (inactive),1.11 (inactive),0.999 (inactive),0.928 (inactive)
CNCC(O)c1ccc(O)cc1 (stereo not drawn) [Synephrine],1.04,1.09,1.01,0.887,1.02 (inactive),0.997 (inactive),1.05 (inactive),1.11 (inactive),0.982 (inactive),0.997 (inactive),0.989 (inactive),1.09 (inactive)
